This is an account of results in PubChem BioAssay.

“And” between values parts separate entries of the source, which are not always exact repeats. Identical values can stand only once. The source made the active and inactive calls.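 How the source made its calls, unless noted: active means compounds whose cell count with miR-34 switched on is under 0.7 times the count with it off; inactive means the rest.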

Experiment [1] is described as follows: sensitizers of A549 cells to miR-34 induction, primary screen, imaging, A549 dox-inducible miR-34, nuclei and caspase counts (AID 1347080). To be noted: A549 miR-34 inducible, Hoechst nuclei count, 48 h.
A short description of experiment [2]: survival rescue of mitochondrial mutant cells in low glucose, primary screen, MELAS cybrids, Rieske KO mouse fibroblasts, CellTiter-Glo (AID 1508586;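 active means mean z-score across replicates of 1.96 or higher in either the MELAS or the Rieske mutant cell line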;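 further: z relative to plate mean and SD of compound and empty wells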). (In ATP-based viability assays light output follows the ATP content of the culture.)
The nature of experiment [3]: viability rescue of complex I mutant cybrids, primary screen, cell-based, galactose medium, ATP luminescence (AID 1645843;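 active means z-score of at least 1.8 in each of two replicates, scored against plate mean and spread of sample wells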;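 further: positive z means more ATP and so rescue of galactose-driven cybrid death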). The conditions noted are these: complex I mutant cybrid cells, 72 h, stronger effect = higher value.
Experiment [4] deals with NAD(+) hydrolase SARM1 (Homo sapiens) (UniProt Q6SZW1). The experiment in a line: SARM1 TIR NADase inhibitors, cell lysate, NAD-Glo luminescence (AID 1508614;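 active means compound whose remaining NAD level is above about 45 nM, limit read from the data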). The conditions noted are these: SAM-TIR HEK293T lysate NADase, at 1 µM, stronger effect = higher value.
Experiment [5] concerns the target Mitogen-activated protein kinase 7 (Homo sapiens) (UniProt Q13164). The experiment in a line: ERK5 transactivation activators in reporter cells, primary screen, cell-based, HTS (AID 1508626;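 active means luciferase signal above three times the same-plate solvent-only control wells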;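 further: luciferase driven by Gal4-ERK5 fusion binding five Gal4 sites before minimal TATA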). To be noted: HeLa Gal4-ERK5 transactivation, 18 h, at 5 µM, stronger effect = higher value.
[6] abbreviates: stronger effect = lower value, cell number ratio, induced over uninduced.
Setting [7] is: measured here: relative caspase fold change +Dox/-Dox.
Where [8] appears, read: measured here: total cells with miR-34 induction, stronger effect = lower value.
Setting [9] is: measured here: total cells without miR-34 induction.
[10] abbreviates: MELAS cybrid survival, CellTiter-Glo 48 h, stronger effect = higher value.
Setting [11] is: Rieske KO mouse fibroblast survival, CellTiter-Glo 72 h.

NAD(+) hydrolase SARM1 (Homo sapiens), sequence (Q6SZW1 whole entry, looked up, the tested form may be a part): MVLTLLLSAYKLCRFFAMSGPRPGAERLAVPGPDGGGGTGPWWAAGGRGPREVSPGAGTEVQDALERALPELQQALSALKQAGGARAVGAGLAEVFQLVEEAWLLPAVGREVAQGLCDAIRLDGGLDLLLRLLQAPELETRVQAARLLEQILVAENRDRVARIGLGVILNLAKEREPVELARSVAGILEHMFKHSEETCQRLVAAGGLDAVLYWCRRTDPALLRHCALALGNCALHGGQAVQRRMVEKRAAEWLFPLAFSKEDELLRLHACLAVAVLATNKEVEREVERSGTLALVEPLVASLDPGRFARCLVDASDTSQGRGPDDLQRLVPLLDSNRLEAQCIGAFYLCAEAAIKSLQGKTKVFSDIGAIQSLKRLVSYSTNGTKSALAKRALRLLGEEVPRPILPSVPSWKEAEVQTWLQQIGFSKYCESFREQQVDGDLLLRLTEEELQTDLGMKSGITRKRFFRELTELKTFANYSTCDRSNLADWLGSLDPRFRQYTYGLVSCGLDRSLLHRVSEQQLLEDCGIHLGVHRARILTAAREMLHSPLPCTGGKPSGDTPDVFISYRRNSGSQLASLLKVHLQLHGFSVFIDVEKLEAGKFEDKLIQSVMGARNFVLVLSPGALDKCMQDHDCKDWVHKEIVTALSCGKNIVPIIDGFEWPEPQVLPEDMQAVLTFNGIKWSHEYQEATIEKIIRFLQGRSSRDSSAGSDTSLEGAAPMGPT
Mitogen-activated protein kinase 7 (Homo sapiens), sequence (Q13164 whole entry, looked up, the tested form may be a part): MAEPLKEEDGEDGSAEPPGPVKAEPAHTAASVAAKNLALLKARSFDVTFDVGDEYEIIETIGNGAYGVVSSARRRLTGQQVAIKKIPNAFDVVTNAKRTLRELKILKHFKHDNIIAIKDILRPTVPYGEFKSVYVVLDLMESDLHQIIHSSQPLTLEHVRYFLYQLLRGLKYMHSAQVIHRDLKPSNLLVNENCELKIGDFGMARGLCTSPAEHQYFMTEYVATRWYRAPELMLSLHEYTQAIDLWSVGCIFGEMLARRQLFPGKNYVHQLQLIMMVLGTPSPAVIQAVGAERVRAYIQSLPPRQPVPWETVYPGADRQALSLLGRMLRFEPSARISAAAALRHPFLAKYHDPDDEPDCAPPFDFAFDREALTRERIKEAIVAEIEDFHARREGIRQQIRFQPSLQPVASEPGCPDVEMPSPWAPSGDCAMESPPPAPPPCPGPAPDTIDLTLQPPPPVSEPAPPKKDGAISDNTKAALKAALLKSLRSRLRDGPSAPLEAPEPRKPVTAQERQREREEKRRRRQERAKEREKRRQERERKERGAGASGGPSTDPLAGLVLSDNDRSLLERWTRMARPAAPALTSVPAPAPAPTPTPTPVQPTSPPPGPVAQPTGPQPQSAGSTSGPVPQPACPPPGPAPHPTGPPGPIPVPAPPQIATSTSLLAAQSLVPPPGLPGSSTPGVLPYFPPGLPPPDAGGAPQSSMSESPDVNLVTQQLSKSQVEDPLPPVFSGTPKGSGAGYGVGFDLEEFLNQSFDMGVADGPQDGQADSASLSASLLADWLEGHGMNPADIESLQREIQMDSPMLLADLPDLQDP

`Cc1[nH]cnc1CN1CCc2c(c3ccccc3n2C)C1=O`: the fold change in experiment [1] (setting [6]) is 0.98 (inactive); in experiment [1] (setting [7]), 1.07. For the same molecule, the cell count in experiment [1] (setting [8]) was 9740; in experiment [1] (setting [9]), 9940. The z-score in experiment [2] (setting [10]) was 0.685 (inactive); in experiment [2] (setting [11]), 0.531; in experiment [3] it was -0.045 (inactive).
On to `CCCCCCc1ccc(O)cc1O`, for which the fold change in experiment [1] (setting [6]) is 0.901 (inactive); in experiment [1] (setting [7]) it was 1.55. The cell count came to 11000 in experiment [1] (setting [8]) and 12200 in experiment [1] (setting [9]). In experiment [4], the remaining NAD is 10 nM (inactive). The luciferase signal in experiment [5] is 20 AU (inactive).
Turning to `CN1CCN(c2cc3c(cc2F)c(=O)c(C(=O)O)cn3-c2ccc(F)cc2)CC1`, the fold change in experiment [1] (setting [6]) is 0.87 (inactive); in experiment [1] (setting [7]), 0.995. For the same molecule, the cell count in experiment [1] (setting [8]) is 6840; in experiment [1] (setting [9]), 7860. Moreover, the remaining NAD in experiment [4] is 10 nM (inactive).
As to `CCC(=O)O[C@H]1[C@H](O[C@@H]2[C@@H](C)[C@H](O[C@H]3C[C@@](C)(OC)[C@@H](O)[C@H](C)O3)[C@@H](C)C(=O)O[C@H](CC)[C@@](C)(O)[C@H](O)[C@@H](C)C(=O)[C@H](C)C[C@@]2(C)O)O[C@H](C)C[C@@H]1N(C)C`, the fold change is 0.893 (inactive) in experiment [1] (setting [6]) and 3.7 in experiment [1] (setting [7]). Also, the cell count in experiment [1] (setting [8]) was 11600; in experiment [1] (setting [9]) it was 12900. For the same molecule, the remaining NAD in experiment [4] is 10 nM (inactive). Also, the luciferase signal in experiment [5] was 180 AU (active).
On to `O=C(CCBr)N1CCN(C(=O)CCBr)CC1`, for which the fold change in experiment [1] (setting [6]) is 0.869 (inactive); in experiment [1] (setting [7]) it was 2.68. Besides, the cell count in experiment [1] (setting [8]) was 6360; in experiment [1] (setting [9]) it was 7310. Besides, the remaining NAD in experiment [4] is 10 nM (inactive). Besides, the luciferase signal in experiment [5] was 92 AU (inactive).
Turning to `CN1CCN(C2=Nc3cc(F)ccc3Cc3ccccc32)CC1`, the fold change in experiment [1] (setting [6]) was 0.822 (inactive) and 0.853 (inactive); in experiment [1] (setting [7]), 1.3 and 0.98. In addition, the cell count in experiment [1] (setting [8]) was 5980 and 8510; in experiment [1] (setting [9]), 7280 and 9980. Also, the z-score in experiment [2] (setting [10]) is -0.621 (inactive); in experiment [2] (setting [11]), 0.127; in experiment [3] it was -0.47 (inactive) and -0.18 (inactive).
As to `O=C(O)c1cc(O)c(O)c(O)c1`, the fold change in experiment [1] (setting [6]) is 0.943 (inactive); in experiment [1] (setting [7]), 4.52. Also, the results for the cell count in experiment [1] (setting [8]) and in experiment [1] (setting [9]) were 11500 and 12200, respectively. Further, the remaining NAD in experiment [4] is 10 nM (inactive). Besides, the luciferase signal in experiment [5] was 100 AU (inactive).
Consider `COc1cc(C)nc(-n2nc(C)cc2OC)n1`, for which the fold change is 0.917 (inactive) and 1.02 (inactive) in experiment [1] (setting [6]); 1.25 and 2.09 in experiment [1] (setting [7]). The cell count was 8860 and 9160 in experiment [1] (setting [8]); 9670 and 8950 in experiment [1] (setting [9]). Moreover, the z-score is 0.813 (inactive) in experiment [2] (setting [10]), 0.154 in experiment [2] (setting [11]) and 0.61 (inactive) in experiment [3].
Turning to `O=C(OCc1ccccc1)c1ccccc1`, the fold change is 0.956 (inactive) in experiment [1] (setting [6]) and 3.44 in experiment [1] (setting [7]). Moreover, the cell count is 12000 in experiment [1] (setting [8]) and 12500 in experiment [1] (setting [9]). The remaining NAD in experiment [4] was 10 nM (inactive). In experiment [5], the luciferase signal is 88 AU (inactive).
As to `COc1cc(C(=O)NC2CCCNC2)cc(OC)c1OC` (centres undefined), the fold change was 0.933 (inactive) and 1.06 (inactive) in experiment [1] (setting [6]); 1.12 and 0.508 in experiment [1] (setting [7]). For the same molecule, the cell count is 9210 and 8810 in experiment [1] (setting [8]); 9870 and 8310 in experiment [1] (setting [9]). Further, the z-score in experiment [2] (setting [10]) is -0.284 (inactive) and -1.2 (inactive); in experiment [2] (setting [11]) it was -0.165 and -1.23; in experiment [3] it was 0.125 (inactive).
For `CC(=O)Oc1cccc(O)c1`, the fold change in experiment [1] (setting [6]) is 0.87 (inactive); in experiment [1] (setting [7]), 5.2. Also, the cell count in experiment [1] (setting [8]) amounted to 11300; in experiment [1] (setting [9]) it was 13000. In addition, in experiment [4], the remaining NAD is 10 nM (inactive). Also, in experiment [5], the luciferase signal was 20 AU (inactive).
On to `O=C1OC(c2ccc(O)cc2)(c2ccc(O)cc2)c2ccccc21`, for which the fold change in experiment [1] (setting [6]) was 0.823 (inactive); in experiment [1] (setting [7]), 1.14. Besides, the results for the cell count in experiment [1] (setting [8]) and in experiment [1] (setting [9]) were 10900 and 13200, respectively. The remaining NAD in experiment [4] was 10 nM (inactive). The luciferase signal in experiment [5] was 84 AU (inactive).
`CC(=O)OCC1=C(C(=O)O)N2C(=O)[C@@H](NC(=O)CSc3ccncc3)[C@H]2SC1`: the values for the fold change in experiment [1] (setting [6]) and in experiment [1] (setting [7]) were 0.915 (inactive) and 4.65, respectively. The cell count was 11600 in experiment [1] (setting [8]) and 12700 in experiment [1] (setting [9]). Moreover, the remaining NAD in experiment [4] was 10 nM (inactive). Moreover, the luciferase signal in experiment [5] is 32 AU (inactive).
Turning to `NC1CCN(c2nc3c(cc2F)c(=O)c(C(=O)O)cn3-c2ccc(F)cc2F)C1` (centres undefined), the fold change in experiment [1] (setting [6]) was 0.986 (inactive) and 0.879 (inactive); in experiment [1] (setting [7]), 1.53 and 1.43. Moreover, the cell count is 9740 and 8420 in experiment [1] (setting [8]); 9880 and 9570 in experiment [1] (setting [9]). The z-score was -0.38 (inactive) and 0.118 (inactive) in experiment [2] (setting [10]); -2.21 and -0.244 in experiment [2] (setting [11]); 0.62 (inactive) and -0.04 (inactive) in experiment [3].
For the molecule `Oc1cccc(O)c1`, the fold change was 0.918 (inactive) in experiment [1] (setting [6]) and 2.54 in experiment [1] (setting [7]). Moreover, the results for the cell count in experiment [1] (setting [8]) and in experiment [1] (setting [9]) were 12000 and 13100, respectively. The remaining NAD in experiment [4] was 10 nM (inactive). Further, the luciferase signal in experiment [5] is 20 AU (inactive).
Consider `CN1CCCN=C1COC(=O)C(O)(c1ccccc1)C1CCCCC1` (centres undefined), for which the fold change in experiment [1] (setting [6]) is 0.832 (inactive); in experiment [1] (setting [7]), 3.67. For the same molecule, the cell count in experiment [1] (setting [8]) was found to be 10300; in experiment [1] (setting [9]) it was 12400. Also, the remaining NAD in experiment [4] is 10 nM (inactive). In experiment [5], the luciferase signal was 80 AU (inactive).
As to `CCN(CC)C(=O)c1cccc(C)c1`, the fold change was 0.989 (inactive) in experiment [1] (setting [6]) and 1.76 in experiment [1] (setting [7]). Also, the cell count in experiment [1] (setting [8]) amounted to 11700; in experiment [1] (setting [9]), 11800. In addition, in experiment [4], the remaining NAD is 10 nM (inactive). Also, the luciferase signal in experiment [5] is 68 AU (inactive).
As to `OCc1ccccc1O`, the fold change was 0.861 (inactive) in experiment [1] (setting [6]) and 4.19 in experiment [1] (setting [7]). The cell count in experiment [1] (setting [8]) stood at 10600; in experiment [1] (setting [9]), 12400. Moreover, the remaining NAD in experiment [4] is 10 nM (inactive). Besides, the luciferase signal in experiment [5] is 28 AU (inactive).
On to `NC(=O)c1ccccc1O`, for which the values for the fold change in experiment [1] (setting [6]) and in experiment [1] (setting [7]) were 0.92 (inactive) and 3.12, respectively. The cell count in experiment [1] (setting [8]) was 11700; in experiment [1] (setting [9]) it was 12800. The remaining NAD in experiment [4] is 10 nM (inactive). In addition, in experiment [5], the luciferase signal was 56 AU (inactive).
For the molecule `Nc1ccc(C(=O)O)cc1`, the fold change in experiment [1] (setting [6]) was 0.846 (inactive); in experiment [1] (setting [7]), 0.809. Also, the values for the cell count in experiment [1] (setting [8]) and in experiment [1] (setting [9]) were 10600 and 12500, respectively. Besides, the remaining NAD in experiment [4] is 10 nM (inactive). Moreover, the luciferase signal in experiment [5] was 40 AU (inactive).
On to `O=C1C(O)=C(O)C(=O)C(O)=C1O`, for which the fold change in experiment [1] (setting [6]) is 0.863 (inactive) and 0.913 (inactive); in experiment [1] (setting [7]), 1.35 and 4.01. In addition, the cell count in experiment [1] (setting [8]) is 9350 and 12000; in experiment [1] (setting [9]), 10800 and 13100. Also, the remaining NAD in experiment [4] is 10 nM (inactive). In experiment [5], the luciferase signal is 20 AU (inactive).
With `CC(=O)Nc1ccc(S(=O)(=O)Nc2ccc([N+](=O)[O-])cc2)cc1`, the fold change in experiment [1] (setting [6]) was 0.908 (inactive); in experiment [1] (setting [7]), 3.51. In addition, the cell count in experiment [1] (setting [8]) was determined as 11400; in experiment [1] (setting [9]) it was 12500. Moreover, the remaining NAD in experiment [4] was 10 nM (inactive). For the same molecule, the luciferase signal in experiment [5] is 24 AU (inactive).
On to `CC(=O)Nc1c(I)cc(I)c(C(=O)O)c1I`, for which the fold change was 0.913 (inactive) in experiment [1] (setting [6]) and 2.27 in experiment [1] (setting [7]). Moreover, the cell count was 12100 in experiment [1] (setting [8]) and 13200 in experiment [1] (setting [9]). Also, the remaining NAD in experiment [4] was 10 nM (inactive). In experiment [5], the luciferase signal is 40 AU (inactive).
Consider `CCCCNc1c(C(=O)OCC)c(C)nc2c1cnn2CC`, for which the fold change in experiment [1] (setting [6]) was 1.09 (inactive) and 0.956 (inactive) and 0.928 (inactive); in experiment [1] (setting [7]), 1.73 and 0.694 and 0.876. The cell count in experiment [1] (setting [8]) is 9150 and 8740 and 7780; in experiment [1] (setting [9]), 8430 and 9140 and 8370. Besides, the z-score was 2.27 (active) in experiment [2] (setting [10]); 1.7 in experiment [2] (setting [11]); 0.17 (inactive) and 0.34 (inactive) in experiment [3].
For the molecule `O=C(O)CCCCC1CCSS1` (centres undefined), the figures for the fold change in experiment [1] (setting [6]) and in experiment [1] (setting [7]) were 1.15 (inactive) and 0.668, respectively. The cell count was determined as 6920 in experiment [1] (setting [8]) and 6020 in experiment [1] (setting [9]). Moreover, in experiment [4], the remaining NAD was 10 nM (inactive).
